Reference: PubChem BioAssay (NCI)
Values joined by “and” are separate entries in the source; they are usually repeats but may differ in a detail not shown here. Identical values can stand only once. Compounds without any hit were thinned out: in the full panel of roughly 79,000, 15% have a hit. The source holds several records for some structures; these can differ, active in one and inactive in another. Active and inactive are the calls of the source. Rule as the data show it: active = growth inhibition above about 70%; inactive = the rest.

Key:
[1] = NCI Yeast Anticancer Drug Screen. Data for the rad52 strain (AID 147);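 also: 0% = growth of vehicle-treated control cultures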; conditions: S. cerevisiae rad52 mutant growth inhibition, stronger effect = higher value
In short: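 Genetically altered yeast (DNA damage repair defect) treated with compound; inhibition calculated relative to vehicle.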

[2] = NCI Yeast Anticancer Drug Screen. Data for the wt1 strain (AID 149);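 also: 0% = growth of vehicle-treated wt1 cultures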; conditions: S. cerevisiae wt1 strain (SPY 50644) growth inhibition, stronger effect = higher value
In short: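 Each compound is tested on wt1 yeast and the loss of growth versus vehicle gives the inhibition value.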

[3] = NCI Yeast Anticancer Drug Screen. Data for the mgt1 strain (AID 153); conditions: S. cerevisiae mgt1 mutant growth inhibition, stronger effect = higher value
In short: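 Read-out: yeast growth inhibition vs vehicle control. Strain mgt1, drawn from a panel altered in DNA damage repair or cell cycle control.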

[4] = NCI Yeast Anticancer Drug Screen. Data for the rad50 strain (AID 155);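 also: 0% = growth of vehicle-only cultures of the same strain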; conditions: S. cerevisiae rad50 strain growth inhibition, stronger effect = higher value
In short: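 Vehicle-treated cultures provide the reference for the growth inhibition reported for compound-exposed, repair-deficient yeast.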

[5] = NCI Yeast Anticancer Drug Screen. Data for the mec2-1 strain (AID 157); conditions: S. cerevisiae mec2-1 strain, stronger effect = higher value
In short: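 Cells of the genetically defined mec2-1 yeast strain are incubated with test compound. Inhibition of growth is calculated against vehicle-treated controls.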

[6] = NCI Yeast Anticancer Drug Screen. Data for the rad14 strain (AID 159);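 also: 0% = growth of vehicle-treated control cultures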; conditions: S. cerevisiae rad14 strain growth inhibition, stronger effect = higher value
In short: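 Inhibition of growth is reported for a repair-deficient yeast mutant following compound treatment, calculated relative to cultures that received vehicle.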

[7] = NCI Yeast Anticancer Drug Screen. Data for the sgs1 mgt1 strain (AID 161);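 also: 0% = growth of cultures given vehicle only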; conditions: S. cerevisiae sgs1 mgt1 strain, stronger effect = higher value
In short: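 Test agents were incubated with a DNA-repair-mutant yeast strain. Growth was then read and compared against vehicle-treated controls.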

[8] = NCI Yeast Anticancer Drug Screen. Data for the CLN2oe strain (AID 163);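 also: 0% = growth of vehicle-only control cultures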; conditions: S. cerevisiae CLN2oe strain, stronger effect = higher value
In short: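 Strain altered in cell-cycle control, incubated with compound; growth compared to solvent-treated controls.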

[9] = NCI Yeast Anticancer Drug Screen. Data for the cln2 rad14 strain (AID 165);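 also: 0% = growth equal to vehicle treated cultures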; conditions: S. cerevisiae cln2 rad14 strain, stronger effect = higher value
In short: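 The screen exposed genetically defined yeast (cln2 rad14) to test compounds and scored growth inhibition relative to vehicle-treated controls.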

[10] = NCI Yeast Anticancer Drug Screen. Data for the bub3 strain (AID 167); conditions: S. cerevisiae bub3 mutant strain, stronger effect = higher value
In short: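 Mutant yeast screening strain plus compound; vehicle-treated cultures serve as the 0% inhibition reference.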

[11] = NCI Yeast Anticancer Drug Screen. Data for the wt2 strain (AID 169); conditions: S. cerevisiae wt2 strain growth inhibition, stronger effect = higher value
In short: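 Steps: yeast strain treated with compound; growth recorded; inhibition calculated relative to cultures given vehicle alone.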

[12] = NCI Yeast Anticancer Drug Screen. Data for the mlh1 strain (AID 171);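 also: 0% = growth of vehicle-treated control cultures of the same strain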; conditions: S. cerevisiae mlh1 strain growth inhibition, stronger effect = higher value
In short: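 Yeast screen: mutant strain plus compound, growth scored against vehicle control wells.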

[13] = NCI Yeast Anticancer Drug Screen. Data for the sgs1 strain (AID 173);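 also: 0% = growth of vehicle-only control cultures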; conditions: S. cerevisiae sgs1 mutant, stronger effect = higher value
In short: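 Inhibition of yeast growth served as the measure. The mutant strain was treated with each compound, and growth was normalised to cultures receiving vehicle alone.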

[14] = NCI Yeast Anticancer Drug Screen. Data for the mlh1 rad18 strain (AID 175); conditions: S. cerevisiae mlh1 rad18 strain growth inhibition, stronger effect = higher value
In short: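 Compound-treated yeast growth, normalised to vehicle controls. Strain bears defined DNA repair mutations.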

[15] = NCI Yeast Anticancer Drug Screen. Data for the rad18 strain (AID 177); conditions: S. cerevisiae rad18 mutant growth inhibition, stronger effect = higher value
In short: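 Inhibition values reflect reduced yeast growth compared with vehicle-treated controls, using a strain engineered with a DNA damage repair defect.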

[16] = at 5.0 µM (retest, dose inferred, filed as 0.5)
[17] = at 50.0 µM (retest, dose inferred, filed as 5.0)

In the case of `O=C(C[n+]1ccc2ccccc2c1)c1ccc2ccccc2c1`, the growth inhibition ([1]; at 1.2 µM) is reported as 10% (inactive), the growth inhibition ([1]; at 3.7 µM) is reported as -1% (inactive) and the growth inhibition ([1]; at 11.0 µM) is reported as 7% (inactive). For the same molecule, the growth inhibition ([1]; at 33.0 µM) was 20% (inactive), the growth inhibition ([1]; at 100.0 µM) was 99% (active) and the growth inhibition ([2]; at 1.2 µM) was -6% (inactive). For the same molecule, the growth inhibition ([2]; at 3.7 µM) was -17% (inactive), the growth inhibition ([2]; at 11.0 µM) was -24% (inactive) and the growth inhibition ([2]; at 33.0 µM) was -22% (inactive). For the same molecule, the growth inhibition ([2]; at 100.0 µM) was 97% (active), the growth inhibition ([3]; at 1.2 µM) was -18% (inactive) and the growth inhibition ([3]; at 3.7 µM) was -7% (inactive). For the same molecule, the growth inhibition ([3]; at 11.0 µM) was -32% (inactive), the growth inhibition ([3]; at 33.0 µM) was -13% (inactive) and the growth inhibition ([3]; at 100.0 µM) was 98% (active). For the same molecule, the growth inhibition ([4]; at 1.2 µM) was -20% (inactive), the growth inhibition ([4]; at 3.7 µM) was -26% (inactive) and the growth inhibition [4, 16] was 51% (inactive). The growth inhibition ([4]; at 11.0 µM) was -30% (inactive), the growth inhibition ([4]; at 33.0 µM) was -7% (inactive) and the growth inhibition [4, 17] was 100% (active). For the same molecule, the growth inhibition ([4]; at 50.0 µM) was -28.4% (inactive) and 85.2% (active), the growth inhibition ([4]; at 100.0 µM) was 98% (active) and the growth inhibition ([5]; at 1.2 µM) was -37% (inactive). The growth inhibition ([5]; at 3.7 µM) was -23% (inactive), the growth inhibition [5, 16] was 64% (inactive) and the growth inhibition ([5]; at 11.0 µM) was -77% (inactive). For the same molecule, the growth inhibition ([5]; at 33.0 µM) was -41% (inactive), the growth inhibition [5, 17] was 99% (active) and the growth inhibition ([5]; at 50.0 µM) was -5.2% (inactive) and 39.1% (inactive). The growth inhibition ([5]; at 100.0 µM) was 98% (active), the growth inhibition ([6]; at 1.2 µM) was -45% (inactive) and the growth inhibition ([6]; at 3.7 µM) was -44% (inactive). The growth inhibition ([6]; at 11.0 µM) was -36% (inactive), the growth inhibition ([6]; at 33.0 µM) was 11% (inactive) and the growth inhibition ([6]; at 100.0 µM) was 97% (active). For the same molecule, the growth inhibition [7, 16] was -46% (inactive), the growth inhibition [7, 17] was 77% (active) and the growth inhibition ([7]; at 50.0 µM) was -9.25% (inactive) and 61.6% (inactive). The growth inhibition ([8]; at 1.2 µM) was 8% (inactive), the growth inhibition ([8]; at 3.7 µM) was -9% (inactive) and the growth inhibition ([8]; at 11.0 µM) was 1% (inactive). For the same molecule, the growth inhibition ([8]; at 33.0 µM) was 13% (inactive), the growth inhibition ([8]; at 100.0 µM) was 99% (active) and the growth inhibition [9, 16] was 19% (inactive). The growth inhibition [9, 17] was 81% (active), the growth inhibition ([9]; at 50.0 µM) was -10% (inactive) and 71.2% (active) and the growth inhibition ([10]; at 1.2 µM) was -19% (inactive). For the same molecule, the growth inhibition ([10]; at 3.7 µM) was -12% (inactive), the growth inhibition [10, 16] was -4% (inactive) and the growth inhibition ([10]; at 11.0 µM) was -27% (inactive). For the same molecule, the growth inhibition ([10]; at 33.0 µM) was -15% (inactive), the growth inhibition [10, 17] was 51% (inactive) and the growth inhibition ([10]; at 50.0 µM) was -32.4% (inactive) and 71.7% (active). For the same molecule, the growth inhibition ([10]; at 100.0 µM) was 98% (active), the growth inhibition ([11]; at 1.2 µM) was -37% (inactive) and the growth inhibition ([11]; at 3.7 µM) was -25% (inactive). The growth inhibition ([11]; at 11.0 µM) was -53% (inactive), the growth inhibition ([11]; at 33.0 µM) was -18% (inactive) and the growth inhibition ([11]; at 100.0 µM) was 97% (active). The growth inhibition ([12]; at 1.2 µM) was -15% (inactive), the growth inhibition ([12]; at 3.7 µM) was -30% (inactive) and the growth inhibition ([12]; at 11.0 µM) was -36% (inactive). For the same molecule, the growth inhibition ([12]; at 33.0 µM) was -22% (inactive), the growth inhibition ([12]; at 100.0 µM) was 97% (active) and the growth inhibition ([13]; at 1.2 µM) was -30% (inactive). The growth inhibition ([13]; at 3.7 µM) was -34% (inactive), the growth inhibition ([13]; at 11.0 µM) was -34% (inactive) and the growth inhibition ([13]; at 33.0 µM) was -26% (inactive). The growth inhibition ([13]; at 100.0 µM) was 97% (active), the growth inhibition [14, 16] was 68% (inactive) and the growth inhibition [14, 17] was 100% (active). The growth inhibition ([14]; at 50.0 µM) was -11.2% (inactive) and 69.5% (inactive), the growth inhibition ([15]; at 1.2 µM) was -21% (inactive) and the growth inhibition ([15]; at 3.7 µM) was -24% (inactive). For the same molecule, the growth inhibition ([15]; at 11.0 µM) was -15% (inactive), the growth inhibition ([15]; at 33.0 µM) was -3% (inactive) and the growth inhibition ([15]; at 100.0 µM) was 99% (active).
